Source: article PMC4336329 (PLoS ONE, 2015)
About 14,000 (4.5%) of roughly 310,000 compounds showed an effect of 50% or more. Effects have a minus sign here. Many of the other results were omitted from the sample, so strong results are more common in it than they were.

molecular target: human ether-à-go-go-related gene (hERG) potassium channel (human, UniProt Q12809); experiment: primary screen, population patch clamp on CHO cells stably expressing hERG; higher = less effect of the substance
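Also: peak tail current of the secondary pulse compared with the same well before compound.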

Chain of human ether-à-go-go-related gene (hERG) potassium channel (Q12809 whole entry, looked up): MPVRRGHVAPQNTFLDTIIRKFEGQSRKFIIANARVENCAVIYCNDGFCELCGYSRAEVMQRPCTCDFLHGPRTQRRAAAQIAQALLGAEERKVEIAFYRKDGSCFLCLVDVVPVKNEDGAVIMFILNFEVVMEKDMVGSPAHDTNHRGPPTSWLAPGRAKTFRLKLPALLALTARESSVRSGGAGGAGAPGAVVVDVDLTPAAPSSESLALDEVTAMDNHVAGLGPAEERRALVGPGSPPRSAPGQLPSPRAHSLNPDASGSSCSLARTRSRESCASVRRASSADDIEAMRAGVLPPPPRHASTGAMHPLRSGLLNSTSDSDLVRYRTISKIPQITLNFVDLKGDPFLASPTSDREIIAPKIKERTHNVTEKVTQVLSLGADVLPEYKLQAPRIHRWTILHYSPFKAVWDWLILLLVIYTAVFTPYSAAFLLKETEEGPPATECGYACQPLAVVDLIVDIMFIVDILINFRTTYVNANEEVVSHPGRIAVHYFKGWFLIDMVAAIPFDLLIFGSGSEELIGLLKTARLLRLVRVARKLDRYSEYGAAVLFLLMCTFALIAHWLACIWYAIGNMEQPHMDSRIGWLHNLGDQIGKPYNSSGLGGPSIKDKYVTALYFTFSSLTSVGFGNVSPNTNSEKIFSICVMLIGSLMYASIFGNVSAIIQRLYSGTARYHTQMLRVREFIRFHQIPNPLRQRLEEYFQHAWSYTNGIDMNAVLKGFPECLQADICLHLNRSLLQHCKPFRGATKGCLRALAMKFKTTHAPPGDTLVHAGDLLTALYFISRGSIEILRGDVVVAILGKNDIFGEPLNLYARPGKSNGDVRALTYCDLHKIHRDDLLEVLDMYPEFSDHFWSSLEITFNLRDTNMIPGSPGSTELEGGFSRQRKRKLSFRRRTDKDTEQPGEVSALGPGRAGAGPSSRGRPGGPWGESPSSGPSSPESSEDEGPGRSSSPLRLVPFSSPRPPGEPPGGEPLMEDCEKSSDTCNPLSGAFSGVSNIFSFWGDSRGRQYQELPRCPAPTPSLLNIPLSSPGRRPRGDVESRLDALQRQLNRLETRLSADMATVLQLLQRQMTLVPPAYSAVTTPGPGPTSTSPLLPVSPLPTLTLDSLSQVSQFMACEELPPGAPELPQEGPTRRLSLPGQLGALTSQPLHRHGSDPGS

Row | SMILES | hERG current change (%, negative = inhibition) at 10uM [%]
1 | O=C(COC(=O)C1CC(=O)N(Cc2ccccc2)C1)Nc1ccccc1F (stereo not drawn) | 7.39
2 | COc1ccc(-c2csc(-c3cc4ccccc4oc3=N)n2)cc1 | -4.44
3 | Cc1cccc(-c2nc(CN3CCN(Cc4cccc(F)c4)CC3)c(C)o2)c1 | -47
4 | CC(C(=O)N1CCOCC1)c1ccc([N+](=O)[O-])cc1 (stereo not drawn) | 9.94
5 | O=C(NCCc1ccccc1)c1ccc(CS(=O)Cc2ccc(Cl)cc2)o1 (stereo not drawn) | -58.8
6 | O=C(Nc1ccc(NC(=O)c2cccs2)cc1)c1ccc2c(c1)OCCO2 | 15.6
7 | COCCCNC(=O)Cn1c(=O)n(Cc2ccccc2Cl)c(=O)c2cc(OC)c(OC)cc21 | 9.48
8 | CCCn1c(=NC(=O)c2c(-c3c(F)cccc3Cl)noc2C)c(C(=O)OCC)cc2c(=O)n3ccccc3nc21 | 5.26
9 | C=CCn1c(O)c(C(CC)=NCc2ccc3c(c2)OCO3)c(=O)[nH]c1=O | 3.09
10 | CCc1ccc(CN(C)CC(=O)Nc2sccc2C#N)cc1 | -16.4
11 | O=[N+]([O-])c1cc(-c2nnc(Nc3ccccc3)c3ccccc23)ccc1N1CCOCC1 | -26.3
12 | CCOc1ccc(NC(=O)CSc2nc3ccccc3c(=O)n2CCCC(=O)N2CCCC2)cc1 | -23.8
13 | CCOCCCNC(=O)c1cc(-c2cccnc2)nc2ccc(S(=O)(=O)N3CCC(C)CC3)cc12 | 12.9
14 | CCN(CC)S(=O)(=O)c1cccc(-c2nnc(SCC#N)n2Cc2ccccc2)c1 | -25.5
15 | Cc1cc(OCCOCCN2CCCC2)ccc1C(C)C | -53.9
16 | O=C(NCCc1ccc(Cl)cc1)C1=CC=CN2CCS(=O)(=O)N=C12 | -9.31
17 | O=C(NN(CC(O)COc1ccccc1)CC(O)COc1ccccc1)c1ccccc1 (stereo not drawn) | -66.1
18 | Cc1ccccc1CCNCc1ccc(Br)cc1 | -53.6
19 | CCSc1nc2c(c(=O)[nH]1)C(C(C)C)C(C#N)=C(N)O2 (stereo not drawn) | 5.71
20 | Cc1cccc(NC(=S)NCCN2CCOCC2)c1C | 13.9
21 | O=c1nc2ccccc2c2n1CC(CN1CCN(c3ccccc3F)CC1)N2 (stereo not drawn) | -50.3
22 | Cc1ccccc1OCCCCN1CCCCC1 | 12.6
23 | CCn1c(N2CCN(C(=S)NCC(C)C)CC2)nc2ccccc21 | -30.4

Row | SMILES | hERG current change (%, negative = inhibition) at 10uM [%]
24 | CCCOc1ccc(C2NC(=S)NC(c3ccccc3)=C2C(=O)Nc2ccc(C)cc2)cc1OC (stereo not drawn) | 0.514
25 | Cl.O=c1[nH]c2ccccc2n1CCCN1CCCCC1 | 16.5
26 | O=C(COC(=O)c1cccs1)Nc1ccc(F)c(F)c1 | 12.2
27 | CS(=O)(=O)c1cccc(C(=O)NCc2ccc(F)cc2)c1 | 0.5
28 | Cc1cc(N2CCC(C(=O)N3CCN(c4cccc(C)c4C)CC3)CC2)n2ncnc2n1 | -68.7
29 | O=C(O)c1ccc(OCC(O)Cn2c3ccccc3c3ccccc32)cc1 (stereo not drawn) | -18.5
30 | Cc1ccc(CNC(=O)c2ccc(Cn3cc(-c4ccc(C)cc4)nc3-c3ccncc3)cc2)cc1 | 5.94
31 | Cc1ccc(N(Cc2ccccc2)C(=O)c2cc(S(=O)(=O)N3CCOCC3)ccc2F)cc1 | -10.2
32 | Cc1ccccc1-n1c(C)nc2sccc2c1=O | -2.18
33 | COCc1nnc(NC(=O)c2ccc(S(=O)(=O)N(CC(C)C)CC(C)C)cc2)o1 | -7.19
34 | CCOC(=O)C1CCCN(c2cc(=O)n(-c3ccccc3Cl)c(=O)[nH]2)C1 (stereo not drawn) | 9.43
35 | COc1ccccc1C(=O)Nc1ccc2c(c1)nc(CN1CCN(C(C)=O)CC1)n2C | -80
36 | CC(=O)N1CC(C)Oc2ccc(S(=O)(=O)Nc3ccc(Cl)cn3)cc21 (stereo not drawn) | 3.04
37 | COC(=O)/C(=C\C=C\c1ccccc1)NC(=O)c1ccccc1 | 8.85
38 | CC(C)OC(=O)c1sc2nc(-c3ccccc3)ccc2c1N | 16.7
39 | Cc1cc(C)n2cc(CSc3nncn3C)nc2n1 | 17.2
40 | Clc1ccccc1OCCN1CCC(Cc2ccccc2)CC1.O=C(O)C(=O)O | -73.4
41 | C/C(=C\c1ccc2c(c1)OCO2)C1Nc2cccc3cccc(c23)N1 | 16.8
42 | COc1ccc(NC(C)=O)cc1NC(=O)CSc1nnc(-c2ccccn2)n1C | -7.69
43 | COc1ccccc1CCN=C(N)NS(=O)(=O)c1ccc(C)c(C)c1 | 9.37
44 | Cc1cc(C)nc(/N=C(\N)Nc2cc([N+](=O)[O-])ccc2C)n1 | -49
45 | CCOc1ccc(NC(=O)CN(C)S(=O)(=O)c2ccc3c(c2)CCC(=O)N3)cc1 | -41.3
